Our source for the growth values is PubChem BioAssay (NCI).

Each structure is given as a SMILES string. About 83,000 compounds went through this panel and 20% of them were active in at least one assay; those are over-represented in the sample as a whole.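 Each cell line was grown in a 96-well plate and treated with one concentration of compound for 48 hours. Values below 10 were considered active.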 Activity calls are given as the source filed them.

This assay has as its system SW-620 colon. The assay can be described thus: NCI-60 one-dose screen, 48 h (100 = growth as untreated, 0 = no growth, -100 = all killed). As to conditions: 10 µM unless noted. Here is the method:
Growth inhibition of the SW-620 human tumor cell line is measured as a screen for anti-cancer activity. Cells are grown in 96 well plates and exposed to the test compound for 48 hours. Compounds are tested at a single concentration, which is 10^-5 M for most compounds. The reported endpoint is percent growth (GI% or GIPRCNT), where numbers from 0 - 100% represent growth inhibition, and numbers from -100% - 0 represent cell death. For example, a value of 40 represents 60% growth inhibition. A value of 0 means no net growth occurred over the course of the experiment. A value of -40 indicates 40% of cells at the beginning of the experiment died by the end of the experiment. A value of -100 means all cells are dead at the end of the experiment.
NCI-60 Human Tumor Cell Lines Screen was performed using the standard one-dose NCI protocol, which is described in more detail at https://dtp.cancer.gov/discovery_development/nci-60/default.htm.
Compounds with GIPRCNT values below 10 were considered active. Activity score was based on GIPRCNT using the following formula: […]
Score is 0 for GIPRCNT values of 100 or above, 50 for GIPRCNT values of 0, and 100 for GIPRCNT values of -100.
Take `CCCC1C(C(=O)OCC)=C(N)Oc2cc(O)ccc21` (stereo not given): the growth is 97.1% (inactive).

Take `Cc1c(C2=CCCCC2)c2ccccn2c1C(=O)c1cccc(S(=O)(=O)N2CCOCC2)c1`: the growth was 98.2% (inactive). On to `CS(=O)(=O)c1ccc(-c2cc(-c3nnc(SCC(=O)Nc4ccc(C(=O)/C=C/c5ccc(Cl)cc5)cc4)n3-c3ccccc3)c3ccccc3n2)cc1`, for which the growth was 96.9% (inactive).

With `O=C1NC(=S)NC(=O)C1=Cc1cccc(C=C2C(=O)NC(=S)NC2=O)c1`, the growth was 106% (inactive). For `COc1ccc(/C=C2\COc3ccc(-c4ccccc4)cc3C2=O)cc1O`, the growth was 6.95% (active). `Cn1/c(=N/NC(N)=S)ccc2ccccc21`: the growth is 84.5% (inactive). Take `NC(=O)c1ccc[n+](CC(=O)N2CCN(c3cc4c(cc3F)c(=O)c(C(=O)O)cn4C3CC3)CC2)c1`: the growth was 6.58% (active). Regarding `CCN(CC)CCCC(C)Nc1c2c(nc3ccc(OC)cc13)CCCC2` (stereo not given), the growth was 103% (inactive). For `CC1=CC2(C)/C=C(C)/C=C\CC(O)/C=C3/C=CC(=C4C(=O)OC2(CC1C)C4=O)OC3` (stereo not given), the growth was -88.5% (active). For `CCOC(=O)C1=C(C)NC(C)=C(C(=O)OCC)C1c1cc(Br)c(O)c(OC)c1`, the growth was 24.6% (inactive). In the case of `Clc1nc(Cl)c2ncn(CCOCCn3cnc4c(Cl)nc(Cl)nc43)c2n1` it was -86.9% (active); in that of `O=C(O)C(/C=C/c1ccco1)=N\Nc1nc(-c2ccc(Cl)cc2)cs1`, 71.5% (inactive).

For `CC(C)NC(=O)N1C(=O)CCC1NNC(=O)c1ccc([N+](=O)[O-])cc1` (stereo not given), the growth was 112% (inactive). `O=S(=O)(c1cccc(NC2=Nc3cccc4cccc2c34)c1)N1CCCC1`: the growth was 64.4% (inactive). Turning to `NS(=O)(=O)c1cccc(NC(=O)C(=O)C2C(=O)Nc3ccccc32)c1` (stereo not given), the growth is 94.5% (inactive). On to `CC(c1ccccc1)n1ccnc1CO` (stereo not given), for which the growth was 97.8% (inactive). Regarding `CC(=O)NCCCS(=O)(=O)O`, the growth is 90.9% (inactive).

With `Fc1ccc(-n2cc(COc3ncnc4sc5c(c34)CCCC5)nn2)cc1Cl`, the growth is 101% (inactive).

Take `BrC(Br)(Br)c1cnc2ccccc2n1`: the growth was -65% (active). As to `Cc1[nH]c(C(=O)Nc2ccccc2OCc2cccc(C(=O)NCCN)c2)c(Cl)c1Cl`, the growth is 3.75% (active). With `O=C(CSc1nc2sc3c(c2c(=O)n1Cc1ccccc1)CCCC3)N1CCN(c2ccccc2)CC1`, the growth was 102% (inactive). Consider `CCCCCCC/C=C/[C@H]1O[C@]2(O)C(=O)C=C3C[C@@H](O[C@@H]4O[C@H](CO)[C@@H](O)C(O)[C@@H]4O)C[C@@H]3[C@H]2C=C1C` (stereo not given in full), for which the growth is -28.5% (active). With `Nc1cc(N)c2cccnc2c1O`, the growth is 60% (inactive). In the case of `COc1ccc(/C=N/C2=C(C#N)C(c3ccccc3[N+](=O)[O-])c3ccc4ccccc4c3O2)cc1` (stereo not given) it was 97.8% (inactive). On to `Cn1c(COC(=O)NCCc2ccccn2)nc2c(N3CCOCC3)nc(Cl)nc21`, for which the growth is -86.2% (active).

Turning to `COc1ccc(-c2nc(N=Nc3c(O)[nH]c4ccccc34)nc(N3CCOCC3)c2C#N)cc1`, the growth is 66.8% (inactive). Consider `COc1cccc(-c2nc3occn3c2-c2ccnc(NCCCNS(=O)(=O)c3cccc(F)c3)n2)c1`, for which the growth is 115% (inactive). With `CC(C)(C)OC(=O)N1C/C(=C\c2ccoc2)C(=O)/C(=C/c2ccoc2)C1`, the growth is 56.8% (inactive). `CCOC(=O)C1CC(=O)c2cc(OC)c(OC)cc2C1` (stereo not given): the growth was 111% (inactive). Regarding `CCN(CC)CCOC(COc1cc(C)cc(C)c1)COc1cc(C)cc(C)c1`, the growth is 24.1% (inactive). For `O=S(=O)(O)c1cc(O)c2c(N=Nc3ccc(Nc4ccccc4)c4c(S(=O)(=O)O)cccc34)cc(S(=O)(=O)O)cc2c1`, the growth is 103% (inactive). Regarding `COc1nccnn1`, the growth was 101% (inactive).

As to `CC(=O)N1c2ccccc2NC2=C(C(=O)N(C)C2(C)C)C1C` (stereo not given), the growth was 24.2% (inactive). `CC(=O)c1cc2c(N)c(C(=O)Nc3cncc4ccccc34)sc2nc1C`: the growth was 103% (inactive). For `COc1ccc(-c2nc(N/N=C/c3cccc(Br)c3)nc(N3CCOCC3)c2C#N)cc1`, the growth is 14% (inactive). `CCNNC(=O)[C@@H]1[C@H](c2cc(OC)c(OC)c(OC)c2)c2cc3c(cc2[C@H](O)[C@H]1CO)OCO3`: the growth is 20.5% (inactive). On to `CN1CCN(c2cc(F)c(NC3=C(Cl)C(=O)c4ncccc4C3=O)c(F)c2)CC1`, for which the growth is -76.6% (active). Consider `O=C1c2cccnc2C(=O)c2nc3cc(N4CCN(C5CC5)CC4)ccc3nc21`, for which the growth is -37.8% (active).

Take `C=C(C)[C@@H]1CC[C@]2(C=O)CC[C@]3(C)[C@H](CC[C@@H]4[C@@]5(C)CCCNC(C)(C)[C@@H]5CC[C@]43C)[C@@H]12`: the growth is -31.4% (active). `O=S(=O)(NCCCNc1nccc(-c2c(-c3cccc(O)c3)nc3occn23)n1)c1ccc(F)cc1`: the growth was 103% (inactive).
